High-throughput results deposited in PubChem BioAssay by National Center for Advancing Translational Sciences (NCATS).
Hits are enriched below; roughly 2.3% of the tested compounds scored in any of these assays.
Nrf2 activator: qHTS of Nrf2 Activators. AREc32 ARE-luciferase reporter (MCF7-derived line), luminescence, 24 h. Potency, µM (series often up to 46.1 µM), hits mostly activators. hit rate 0.31% among 410,000. AID 624171, 2012; note: nearly all actives have a fitted effect of over 65% in size
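ARE-driven firefly luciferase activity in AREc32 cells measured after a 24 hr compound exposure at 37 deg C, using Steady-Glo reagent and a 30 min room-temperature hold.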
Nrf2 inh: Nrf2 qHTS screen for inhibitors; A549 ARE-Fluc reporter, luciferase luminescence, 18-24 h; Potency, µM (titrated, usually from 46 µM), hits mostly inhibitors; hit rate 2.1% among 360,000; AID 504444, 2011; note: nearly all actives have a fitted effect of over 60% in size
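In this cell-based qHTS, ARE-driven firefly luciferase in A549 cells reports Nrf2 activity; the luminescent signal after BugLite lysis is the measured value, with a prior CellTiter-Fluor read for cell health.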
Mito fusion act: qHTS Assay for Small Molecule Inhibitors of Mitochondrial Division or Activators of Mitochondrial Fusion; S. cerevisiae fusion-defective mutant growth rescue, CellTiterGlo 48 h; Potency, µM (top dose mostly 46.1 µM), usual class: activators; hit rate 0.23% among 320,000; AID 485298, 2010; note: nearly all actives have a fitted effect of over 45% in size
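S. cerevisiae fusion-defective temperature-sensitive mutants (e.g. fzo1-1, mgm1-5) grown 48 h at 37C in YPEG (ethanol/glycerol non-fermentable) medium with 23 nl compound per well; growth rescue read as CellTiterGlo luminescence.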
miR-21 act: qHTS Assay for Modulators of miRNAs and/orActivators of miR-21; HeLa miR-21 FLuc reporter, luciferase, 48 h; Potency, µM (highest dose often 38.3 µM), usual class: activators; 340,000 tested, under 10 active;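 note: miR-21 action dims this reporter so a rising signal means less miR-21 action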
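HeLa cells stably expressing CMV-driven firefly luciferase with a downstream miR-21 binding sequence, endogenously expressing miR-21, were treated with titrations (up to about 40uM final) for 48 hours at 37 degree Celsius. Luciferase luminescence was read after lysis.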
A549 viability: Nrf2 qHTS screen for inhibitors: counterscreen for cytotoxicity; AID 504648, 2011; Potency, µM (series often up to 46 µM), usual class: inhibitors; A549 ARE-Fluc cells, CellTiter-Fluor viability, 18-24 h; hit rate 0.16% among 390,000
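A549 ARE-Fluc cells in 5% FBS OPTI-MEM, 5000 cells/well, rested 2 h then exposed to compounds in concentration-response for 18-24 h at 37 °C. Viability by CellTiter-Fluor fluorescence (Ex 405/Em 525) after 30 min; luciferase luminescence (BugLite, 15 min, RT) read afterwards.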
Glioma ERSR ind: qHTS for Inducers of the Endoplasmic Reticulum Stress Response (ERSR) in Human Glioma: qHTS; U87-MG GRP78 promoter luciferase reporter, 16 h; AID 602332, 2012; Potency, µM, most hits filed as activators; hit rate 0.02% among 420,000; note: series mostly up to about 76 µM; nearly all actives have a fitted effect of over 35% in size
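Stably transfected U87-MG human glioma cells carrying a GRP78-based luminescent sensor were seeded at 1000 cells/well, pin-dosed with compounds and incubated 16 h. Luciferase reagent was then added, and end-point luminescence was read after 10 min at room temperature.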
Hits are given with their value; . = inactive; ? = inconclusive; / = no result shown. Calls come from the whole dose curve; as a rule, active = well fitted curve in the direction sought with a large enough effect; inconclusive = small, poorly fitted or top-dose-only effect, or another doubt; inactive = no such curve, though single readings can be large; an effect the other way counts as inactive or inconclusive.

SMILES | Nrf2 activator | Nrf2 inh | Mito fusion act | miR-21 act | A549 viability | Glioma ERSR ind
CC(=NNc1nc2ccccc2s1)c1ncccn1 | 11.2µM | ? | / | / | ? | .
Cc1c(O)ccc(NC(=O)/C=C/c2ccccc2)c1C | . | . | . | . | . | .
c1coc(-c2ccnc3nc(-n4cccc4)nn23)c1 | 7.9µM | . | . | . | . | .
O=C(NCC1CCN(c2ccc(S(=O)(=O)N3CCOCC3)cc2)CC1)Nc1ccccc1 | . | 14.6µM | . | . | . | .
Cc1nc2ccccc2c(=O)n1NCc1cc(Br)cs1 | 7.9µM | . | . | . | . | .
COc1ccc(NC(=S)NC(=O)/C=C/c2cccs2)cc1 | . | . | . | . | . | .
O=C(NCC1CCCO1)c1ccc(COc2ccc(Br)cc2)cc1 (configuration not stated) | . | 16.4µM | . | . | . | .
O=C(CC1C(=O)NCCN1CC1CCCCC1)NCc1ccccc1Cl (configuration not stated) | . | . | . | . | . | .
COC(=O)c1ccc2nc(-c3ccco3)c(Cc3ccc(C)cc3)n2c1 | 11.2µM | / | / | / | / | ?
O=C(CSc1ncnc2c1cnn2-c1ccccc1Cl)N1CCN(C(=O)c2ccco2)CC1 | . | 15µM | . | . | . | .
CN1C(=S)N2CCCN2C1c1ccccc1 (configuration not stated) | . | . | . | . | . | .
CC(C)(C)c1ccc(C(=O)Nc2ccc(CC(=O)O)cc2)o1 | . | 3.66µM | . | ? | . | .
O=C(NCC1CCCO1)c1ccc([N+](=O)[O-])o1 (configuration not stated) | 10µM | . | . | . | . | ?
O=C(Cc1cccs1)Nc1ccc(Cl)c(S(=O)(=O)N2CCOCC2)c1 | . | 16.4µM | . | / | . | .
Cc1ccsc1C(=O)N(c1nc2ccccc2s1)c1c(C)cccc1C | . | 18µM | . | . | . | .
COc1ccc(CCNC(=O)C2CCN(C(=O)c3ccc(C(C)(C)C)cc3)CC2)cc1OC | . | . | . | . | . | .
CCCC(=O)Nc1nnc(SCC(=O)Nc2nc(C)cs2)s1 | . | . | . | . | . | .
Cc1ccc(S(=O)(=O)c2nc(S(C)(=O)=O)sc2N2CCC(O)CC2)cc1 | 8.9µM | . | . | . | . | .
CC(C)COc1ccc(C(=O)NCC2(N3CCN(C)CC3)CCCCC2)cc1 | . | . | / | . | . | .
CC(=O)N1c2ccc(S(=O)(=O)NCC3CCC(C(=O)NC4CCC(C)CC4)CC3)cc2CC1C (configuration not stated) | . | 16.4µM | . | . | . | .
CCn1cc2nc(SCc3cccc(C(F)(F)F)c3)n(CCc3ccccc3)c(=O)c2n1 | . | 15µM | / | . | . | .
COc1cccc(/C=C/c2ccccn2)c1O | 8.9µM | . | . | . | . | .
COC(=O)c1ccc2nc(-c3ccco3)c(Cc3ccc(OC)cc3C)n2c1 | 11.2µM | / | / | / | / | .
Cc1cc(C(=O)N2CCc3c([nH]c4ccccc34)C2c2cccc(Cl)c2)nn1C (configuration not stated) | . | . | 5µM | . | . | .
COC(=O)c1ccccc1NC(=O)Cn1c(=O)cc(C)c2c(C)nn(C)c21 | . | . | / | . | . | .
